Compound activity deposited in PubChem BioAssay by Broad Institute.
The list is a sample of the results.
aSyn UTR act: Activators via SNCA 5'UTR binding, MLPCN; activity score, % (tested at 7.5 µM), hits read low; alpha-synuclein 5'UTR reporter, activators screen; 7.1% of 300,000 active; in the data active = activity score below about -60%
* marks the source's active call; other numbers are inactive results.

SMILES | aSyn UTR act
Clc1ccc(-c2cn3cccnc3n2)cc1Cl | -193*
O=C(Nc1nccs1)c1ccc(Cl)s1 | -106*
Cc1nc2ccc(NC(=O)c3cc(Cl)ccn3)cc2s1 | -74*
CCc1ccc(C(=O)c2cncc(Br)c2)cc1 | -63*
COc1cccc(C(=O)Nc2ccc(NC(C)=O)cn2)c1 | -129*
O=C(Cn1cc(C(F)(F)F)ccc1=O)NCc1ccc(F)cc1 | -75*
Cc1csc(NC(=O)CSc2nsc(SCC(=O)Nc3nc(C)cs3)c2C#N)n1 | -210*
Cc1ccc(NC(=O)c2ccccc2F)nc1 | -88*
CCC(=O)Nc1cccc(NC(=S)NC(=O)c2cc3ccccc3o2)c1 | -133*
N#Cc1c(N2CCOCC2)nsc1-c1ccc(C(F)(F)F)cc1 | -134*
O=C(N/N=C/c1cc(Br)cs1)c1c[nH]c2ccccc12 | -68*
COc1cc(C=O)ccc1OCCSc1ccc(Cl)cc1 | -87*
O=C(COc1ccccc1[N+](=O)[O-])Nc1cccnc1 | -72*
Clc1ccc(-c2nnc(-c3ccco3)o2)cc1 | -203*
O=Cc1ccc2noc(-c3ccc(Cl)cc3)c2c1 | -67*
Cc1csc(NC(=O)c2ccc(Cl)nc2)n1 | -93*
Cc1ccc(-c2csc(NC(=O)c3ccno3)n2)cc1 | -128*
NC(=O)c1c(/N=C/c2cccnc2)sc2c1CCCC2 | -102*
COc1cc(/C=C2/C(=N)N3C=CSC3=NC2=O)ccc1OCCCOc1ccccc1C | -118*
Cc1cc(N2CCN(C)CC2)nc2ccc(NC(=O)c3ccc(Br)o3)cc12 | -103*
C=CCn1cccc(C(=O)Nc2ccc(OCC)cc2)c1=O | -155*
COC(=O)Nc1nc(C)c(C(=O)c2ccccc2)s1 | -105*
Cc1ccc(CSc2nnc(SCC(=O)N/N=C/c3ccc(C(=O)O)cc3)s2)cc1 | 70
CC(C)(CNC(=O)c1ccc(-c2ccccc2Cl)o1)N1CCOCC1 | -124*
O=C(Nc1ccccc1C(F)(F)F)c1cc2ncc(CCCl)cn2n1 | -81*
SMILES | aSyn UTR act
COc1ccccc1CC(=O)Nc1cc2oc3ccccc3c2cc1OC | -129*
C1=Nc2ccccc2CN1c1ccccc1 | -120*
CC(=O)Cn1ncc(N2CCCCC2)c(Cl)c1=O | -80*
CCn1cnc2sc(C(=O)Oc3cccc(C)c3)c(C)c2c1=O | -67*
COc1cc(C2CC(c3cccs3)=NN2C(=O)CCl)ccc1OC(F)F (configuration not stated) | 107
CCCC(=O)N1CCc2cc(-c3nc(N)sc3C)ccc21 | -208*
COc1ccccc1C(=O)Nc1cc(C)on1 | -114*
COCCNc1oc(/C=C/c2ccccc2)nc1C#N | -146*
COc1ccc(-c2csc(-n3ncc(C(=O)O)c3C(F)(F)F)n2)cc1 | -76*
Cc1nc(N)sc1-c1csc(N(C)c2ccc(O)cc2)n1 | -127*
CC(C)Oc1cccc(-c2cc(C(=O)N3CCN(c4ncccn4)CC3)c3ccccc3n2)c1 | -64*
Cc1ccc2c(c1)C1CN(C)CCC1N2C(=O)COc1ccc(N(C)C(=O)C(C)(C)C)cc1 (configuration not stated) | -67*
Cc1cccc(NC(=O)Cn2nnc3ccccc32)c1 | -104*
N#Cc1cc2cc3c(cc2nc1SCC(=O)N1CCOCC1)OCCO3 | 110
O=C(CSc1nnc2ccccn12)Nc1ncc(Cl)cc1Cl | -78*
Cc1ccc2sc3ccc(NC(=O)c4ccccc4Cl)cc3c(=O)c2c1 | -109*
CSc1cccc(NC(=O)/C=C/c2ccccc2)c1 | -226*
Nc1nc2ccccc2n1/N=C/c1ccc(-c2ccccc2)o1 | -191*
O=C1C(=O)N(c2ccccc2)C(c2ccccc2[N+](=O)[O-])/C1=C(\O)c1ccccc1 (configuration not stated) | -93*
C/C(=C\C(=O)c1ccccc1)Nc1ccc(N2CCOCC2)cc1 | -63*
CC(C)(C)c1cc(NCCCn2ccnc2)n2ncc(-c3ccccc3)c2n1 | -149*
CCOc1ccc2nc(N3CCCC(C(=O)N4CCN(CC)CC4)C3)sc2c1 (configuration not stated) | -96*
CCCC(=O)c1ccc(N2CCC(C)CC2)c(F)c1 | -83*
Cn1ccs/c1=N\C(=O)Nc1cccc(Cl)c1 | -154*
CN(C(=O)Nc1cnc2ccccc2c1)c1ccccc1 | -89*
SMILES | aSyn UTR act
COC(=O)c1ccc(NC(=O)Nc2cccc(F)c2)cc1 | -206*
Cc1ccc(-n2nnnc2Sc2nc([N+](=O)[O-])nn2C)cc1 | -71*
O=C(NCCc1cccc(Cl)c1)c1cccs1 | -115*
CC(C)(C)c1cc(NC(=O)c2cccs2)no1 | -77*
CCn1c(SCC(=O)Nc2ccc(C)cc2)nc(O)cc1=O | -71*
CC(C)c1cc2c(c(O)c1O)[C@@]13CCCC(C)(C)C1CC2OC3=O (some centres not stated) | -126*
Cn1nnnc1SCC(=O)Nc1ccc2c(c1)OCO2 | -99*
Cc1ccccc1OCCCn1c(=O)sc2ccccc21 | -130*
CC(C)(C)c1ccc(NC(=S)NCc2cccs2)cc1 | -98*
Clc1ccc(Nc2ccc(NCc3ccccc3)nn2)cc1 | -72*
O=C(/C=C/c1ccccc1Cl)Nc1ccncc1 | -346*
O=C(COc1ccccc1[N+](=O)[O-])N/N=C/C=C/c1ccco1 | -73*
CC(=O)c1cnc2cc(-c3cccc(Br)c3)nn2c1C | -213*
Cc1csc(N/N=C/c2ccccc2F)n1 | -200*
Cc1ccc(-c2nn(-c3ccccc3)cc2CO)cc1 | -104*
COc1cc(/C=C/c2ccc3cccc(O)c3n2)ccc1O | -67*
CN(C)CCCN(C(=O)c1ccc(S(=O)(=O)N2CCc3ccccc3C2)cc1)c1nc2ccc(F)cc2s1 | 99
C/C(=N\NC(=O)c1nn(C)c(C)c1Br)c1ccc(NC(=O)c2ccccc2F)cc1 | -69*
Cc1ccc(S(=O)(=O)Nc2cccc3cccnc23)c([N+](=O)[O-])c1 | 71
N#Cc1c(NC(=O)CSc2ncn[nH]2)sc2c1CCCCC2 | 82
O=C(/C=C/c1ccccc1)Nc1cccc(C(=O)O)c1 | 95
O=C(/C=C/c1ccccc1Cl)Nc1cccc(S(=O)(=O)NC2=NCCCCC2)c1 | -82*
Cc1nc(/C(N)=N/OC(=O)c2ccccc2Cl)c(C(F)(F)F)o1 | -131*
CC1=NN(C(N)=S)C(=O)C1N=Nc1ccc(Br)cc1 (configuration not stated) | -115*
N/C(=N\c1nc2ccccc2o1)NC(=O)c1ccccc1Br | -184*
SMILES | aSyn UTR act
N/C(=N\OC(=O)c1ccc2c(c1)OCO2)c1cccc([N+](=O)[O-])c1 | -133*
Cc1csc(SCc2nnc(-c3ccc(Cl)cc3)o2)n1 | -173*
O=C(Sc1cccc2cccnc12)c1ccccc1Br | -242*
O=S(=O)(/N=C(/NC(=S)Nc1ccccc1)c1ccccc1)c1ccc(Cl)cc1 | -99*
O=C(CCCc1ccccc1)Nc1cccc([N+](=O)[O-])c1 | -161*
O=C(NC(c1cccnc1)C(F)(F)F)c1cc(COc2ccc3c(c2)CCCC3)on1 (configuration not stated) | -104*
O=C(Cn1nnc2ccccc21)NCc1ccccc1 | -100*
COc1ccc(/C=C/C(=O)c2ccccc2)c(OC)c1 | -207*
O=c1c2ccccc2oc2cc(-c3ccc4[nH]ccc4c3)ccc12 | -97*
Cc1[nH]c2ccccc2c1/C=N/Nc1cccc(C(=O)O)c1 | -101*
